FBW7 activator: human FBW7 E3 ligase activation, primary screen; AID 1259310; normalized activity (activation), % at 26.1 µM; 0.13% of 650,000 active; Q969H0; AlphaScreen FBW7–phospho-cyclin E peptide binding, activator screen; in the data active = normalized activity above about 1.9%;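 also: purified mutant Fbw7 with reduced substrate affinity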
MITF inh: human MITF inhibition, primary screen. O75030. AlphaScreen MITF homodimerization, bead proximity signal. inhibition, % at 2.6 µM. 0.91% of 650,000 active; in the data active = inhibition above about 50%;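 also: 0% = vehicle wells with protein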
TEAD-YAP block: TEAD-YAP interaction inhibition; HEK-TIYL cells, TEAD-Gal4/YAP UAS-luciferase luminescence; inhibition, % at 9.12 µM; 1.4% of 640,000 active; in the data active = inhibition above about 32%;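 also: 0% = median of test compound wells and 100% = reference inhibitor wells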
GPR151 ag: human GPR151 activation. Q8TDV0. PathHunter beta-arrestin GPR151 cells, luminescence. activation, % at 11.2 µM. 1% of 650,000 active; in the data active = activation above about 4.9%;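 also: 0% = median of compound wells and 100% = cells with positive control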
Target sequence (Q8TDV0 whole entry, looked up): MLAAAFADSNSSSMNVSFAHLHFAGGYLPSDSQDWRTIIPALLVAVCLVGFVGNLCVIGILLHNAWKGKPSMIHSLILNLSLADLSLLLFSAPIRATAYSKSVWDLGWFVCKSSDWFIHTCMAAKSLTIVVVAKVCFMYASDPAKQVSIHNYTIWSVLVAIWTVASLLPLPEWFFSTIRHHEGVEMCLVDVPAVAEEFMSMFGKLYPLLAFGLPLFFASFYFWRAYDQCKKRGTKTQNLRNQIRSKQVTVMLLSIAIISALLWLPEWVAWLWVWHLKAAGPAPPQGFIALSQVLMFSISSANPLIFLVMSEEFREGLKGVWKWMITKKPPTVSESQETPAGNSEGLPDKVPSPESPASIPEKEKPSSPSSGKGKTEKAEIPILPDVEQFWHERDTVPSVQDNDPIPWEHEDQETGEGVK
GPR151 confirm: human GPR151 activation, confirmation screen | shares compounds with GPR151 ag | GPR151 PathHunter beta-arrestin cells, luminescence, 90 min; % of EA-reagent control over plate median | activation, % at 11.2 µM | 6,700 tested, under 10 active | AID 1508609;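 active = mean percent activation across replicates above the confirmation screen cutoff of 4.91%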
GPR119 counter: counter-screen for GPR151 activators: effect on human GPR119; shares compounds with GPR151 ag; activation, % at 11.2 µM; GPR119 PathHunter beta-arrestin cells, luminescence, 90 min; 0 = compound-well median, 100 = enzyme-acceptor control; 0.3% of 6,700 active;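 active = mean percent activation in the counterscreen above 29.09%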;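 also: counterscreen on off-target GPR119 to flag nonselective hits from the GPR151 activator screen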
Starred values were filed as active, the others as inactive; nt = not tested or not shown. Hits are enriched below; roughly 3.5% of the tested compounds scored in any of these assays.

SMILES | FBW7 activator | MITF inh | TEAD-YAP block | GPR151 ag | GPR151 confirm | GPR119 counter
O=C(CC1SC(=Nc2ccc(O)cc2)NC1=O)c1ccc(F)cc1 (stereo unspecified) | 0 | 2 | 4 | 1 | nt | nt
O=C(Nc1cccc(Br)c1)Nc1nnc(N2CCCCCC2)s1 | 0 | 1 | -7 | 0 | nt | nt
Cc1ccc(S(=O)(=O)N2CCN(c3ccc([N+](=O)[O-])c(NC(C)CCc4ccccc4)c3)CC2)cc1 (stereo unspecified) | 0 | 4 | 6 | -2 | nt | nt
O=C(c1cccc(S(=O)(=O)N2CCCCC2)c1)N1CCN(C(=O)c2cccc(S(=O)(=O)N3CCCCC3)c2)CC1 | 0 | 17 | 17 | -2 | nt | nt
CCN(CC)c1cc(N)c([N+](=O)[O-])cc1F | 0 | 22 | 12 | 6.5* | 1 | 2
O=C1/C(=C\c2ccc(-c3ccc(Cl)cc3)o2)Sc2ccccc21 | 0 | 10 | -9 | 8.4* | 0 | 0
COc1ccc(C(=O)c2oc3ccccc3c2NC(=O)COc2ccccc2OC)cc1 | 0 | -5 | 2 | -1 | nt | nt
COc1ccccc1C(=O)Nc1cccc(N(C)C)c1 | 0 | 4 | -11 | 16* | 0 | -9
O=C1Nc2ccc([N+](=O)[O-])cc2C12NN=C(c1ccccc1)S2 (stereo unspecified) | 0 | 9 | -44 | 5.0* | 0 | 15
COCCN1C(=O)C(O)=C(C(=O)c2cc3ccccc3o2)C1c1cccc([N+](=O)[O-])c1 (stereo unspecified) | 0 | 10 | 8 | 5.7* | -1 | -11
COc1ccccc1C(=O)Nc1ccnn1C1CCN(C2CCCCC2)CC1 | 0 | 5 | -3 | 5.1* | 1 | 10
Cc1ccc(CNS(=O)(=O)c2ccc3c(c2)OCCCO3)cc1 | 0 | 2 | -6 | -1 | nt | nt
CCOc1ccc2ccc(OCC)c(C=O)c2c1 | 0 | 0 | -20 | -1 | nt | nt
O=C(Nc1ccc(Br)cc1)c1cccc(Nc2nc(-c3ccccc3)c3cc(Cl)ccc3n2)c1 | 0 | 10 | -5 | 0 | nt | nt
Cc1ccc(NC(=O)CSc2nc3ccccc3c(=O)n2CCc2ccc(S(N)(=O)=O)cc2)cc1Cl | 0 | 11 | 10 | 3 | nt | nt
Cc1ccc(CN2CCN(C/C=C/c3ccc(F)cc3)CC2CCO)o1 (stereo unspecified) | 0 | 12 | 5 | 13* | 0 | -5
COc1cc(CN2CCN(C=O)CC2)cc([N+](=O)[O-])c1O | 0 | 16 | 6 | -1 | nt | nt
COc1cc([N+](=O)[O-])ccc1NC(=O)N1CC(C)OC(C)C1 (stereo unspecified) | 0 | -20 | 5 | 7.0* | 0 | 1
CCCC(C)NS(=O)(=O)c1c(C)cc(C)cc1C (stereo unspecified) | 0 | 3 | -5 | 7.7* | 1 | 0
CCc1ccccc1NC(=O)CN(Cc1ccccc1)S(=O)(=O)c1ccc(Br)cc1 | 1 | 1 | 1 | 6.6* | 1 | 7
Cc1ccc(S(=O)(=O)CCC(=O)N2CCN(c3ccccn3)CC2)cc1 | 0 | 4 | -3 | 5.1* | 0 | -3
O=C(CCN1c2ccccc2Sc2ccccc21)N1CCOCC1 | 0 | 9 | 4 | 5.8* | -1 | -1
O=C(Cc1ccc(F)cc1)N1CCC(O)(c2ccccn2)CC1 | 0 | 14 | -5 | 11* | 1 | 13
Cc1ccc(CCNS(=O)(=O)c2ccc3c(c2)OCCN3C)cc1 | 0 | 2 | 7 | 5.4* | 2 | 4
CC1=CC2=NC(=O)/C(=C\c3ccc(-c4cccc(Cl)c4)o3)C(=N)N2O1 | 0 | -1 | 7 | 5.9* | 0 | 11
Cc1cc(Cl)ccc1N(CC(=O)N1CCc2ccccc2C1)S(C)(=O)=O | 0 | 4 | -4 | 0 | nt | nt
COc1ccc2ccccc2c1/C=N/NC(=O)CC1(C)OCCO1 | 0 | -9 | -8 | 1 | nt | nt
CCC(=O)Nc1ccc(NC(=O)/C=C/c2cc(Br)ccc2OC)cc1 | 0 | -5 | 7 | 9.6* | 0 | 1
C=CCNCCOCCOc1ccccc1C(C)CC (stereo unspecified) | 0 | 31 | 7 | 5 | nt | nt
CCn1cc(CN2CCC(n3nccc3NC(=O)c3ccc(OC)cc3)CC2)cn1 | 0 | 6 | 9 | 5.2* | -1 | -20

High-throughput results: PubChem BioAssay, The Scripps Research Institute Molecular Screening Center
